# Test results: PubChem BioAssay AID1259240 (Keith Lab, Institute of Cancer Science, University of …, 2017)
# Unmarked numbers belong to inactive results. The source made the active and inactive calls. No stated cut-off is given here; in the data, active means fold change mostly below about -2 (no sharp cut-off); inactive means mostly above about -1.8.
# Test: modulation of TERT promoter-driven luciferase – cell-based, luciferase reporter, human, primary screen (AID 1259240)
# Settings: A2780 TERT promoter luciferase reporter, 16 h; at 20 µM, fold versus average of vehicle-only wells unless noted
Compound,fold change,outcome
Cc1nnc2ccc(N3CCN(C)CC3)nn12,-1.19 [at 20 µM],–
CCN1CCN(c2ccc3nncn3n2)CC1,-1.39,–
CCOC(=O)C1CC2CCCN2C12C(=O)N(Cc1ccccc1)c1ccccc12 (centres undefined),-1.82 [at 20 µM],–
Clc1ccc(Cl)c2c1NC(c1cccnc1)C1CC=CC21 (centres undefined),–,inactive
CC12CC(c3ccccc3O1)C(C(=O)OCc1ccccc1)C(=O)N2 (centres undefined),-2.11 [at 20 µM] (active),–
N#Cc1cnn2c(C(F)(F)F)cc(-c3cccs3)nc12,1.09,–
CC1N=C(c2ccccc2F)c2cc(Cl)ccc2N(Cc2cc(=O)n3ccccc3n2)C1=O (centres undefined),-1.26,–
Cc1oc(-c2ccccc2F)nc1CN1C(=O)CN=C(c2ccccc2)c2ccccc21,-1.14,–
Cc1cc(Cl)cc2c1NC(c1cccnc1)C1CC=CC21 (centres undefined),-2.25 (active),–
